# Measurements taken from the supplement of paper PMC8699584.
# Several values for one entry are separate records, joined by “and”; a condition that tells them apart may be missing. Identical values can stand only once. ± gives the standard deviation of the averaged measurements.
# How the values were obtained:
# Molm13 = assay: cell viability relative to DMSO control (bortezomib = 0%); higher = less growth inhibition; details: 10 nM; 72 h
# Procedure, shortened: (§1)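 Acute myeloid leukemia cells, 1000 per well in 50 µL, were incubated for 72 h on 384-well plates with 679 approved and investigational compounds, each at a single 10 nM dose. Viability was read by CellTiter-Glo luminescence. Values were expressed as percentages through per-plate linear regression against DMSO-treated (100%) and positive-control-treated (0%) cells.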
# Mv4-11 = assay: as above; details: 10 nM; 72 h
# Procedure, shortened: as §1
Structure (SMILES),cell viability (Molm13),cell viability (Mv4-11)
O=C(Nc1ccc(OC(F)(F)F)cc1)c1sccc1NCc1ccnc2ccccc12,111 ± 3.1%,109 ± 6%
Cc1nc(Nc2ncc(C(=O)Nc3c(C)cccc3Cl)s2)cc(N2CCN(CCO)CC2)n1 [Dasatinib monohydrate],80.8 ± 25%,106 ± 9.4%
CC(C)N(CCC(=O)c1ccc2ccccc2c1)Cc1ccccc1,96.8 ± 7%,111 ± 1.4%
COc1ccc(S(=O)(=O)N(C(C)=O)c2ccccc2/C=C/c2cc[n+]([O-])cc2)cc1,98.3 ± 18%,104 ± 27%
O.O.O.O.O=C([O-])CC(O)(CC(=O)[O-])C(=O)[O-].[Li+].[Li+].[Li+] [Lithium citrate tribasic tetrahydrate],109 ± 1.3%,114 ± 1.7%
CC(C)[C@H](CO)Nc1nc(Nc2cccc(Cl)c2)c2ncn(C(C)C)c2n1 [Purvalanol A],102 ± 7.3%,106 ± 12%
CS(=O)(=O)CCNCc1ccc(-c2ccc3ncnc(Nc4ccc(OCc5cccc(F)c5)c(Cl)c4)c3c2)o1 [Lapatinib],96.5 ± 5.9%,103.5 ± 0.39%
Cn1cc(/C=C2\C(=O)Nc3cccnc32)c2ccccc21,104 ± 17%,107 ± 3.6%
CCN1CCN(Cc2ccc(Nc3ncc(F)c(-c4cc(F)c5nc(C)n(C(C)C)c5c4)n3)nc2)CC1,105% and 98.2%,102% and 112%
CNC(=O)c1c(C)oc2cc(Oc3ncnc4cc(OC)c(OC)cc34)ccc12 [Fruquintinib],103 ± 25%,106 ± 2.8%
COc1cc(N2CCC(N3CCN(C)CC3)CC2)ccc1Nc1ncc(Cl)c(Nc2ccccc2P(C)(C)=O)n1 [Brigatinib],115 ± 41%,108 ± 28%
CN(C)C/C=C/C(=O)Nc1ccc(C(=O)Nc2cccc(Nc3ncc(Cl)c(-c4c[nH]c5ccccc45)n3)c2)cc1,88 ± 18%,95.3 ± 1.1%
